Measurements reported in PubChem BioAssay.
Where “and” joins values, the source holds several entries; their conditions need not be identical. Equal entries are not always repeated. Calls of active or inactive are those of the source. Unless noted, no stated cut-off is given here; in the data, active means inhibition above about 80%; inactive means the rest. Non-standard residues stand in square brackets, D forms with d. Residues, ends and D or L forms follow the SMILES beside them. Dolaproine = CO[C@@H]([C@@H]1CCCN1)[C@@H](C)C(=O)O; Dil = CC[C@H](C)[C@H](NC)[C@@H](CC(=O)O)OC; NMeV = CN[C@H](C(=O)O)C(C)C

Key:
[1] = LFS_MB_P medulloblastoma growth inhibition, cell-based, chromothripsis tumors, cisplatin or BGB combos (AID 1671449); details: LFS_MB_P medulloblastoma cells;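 further: cells exposed for 96 hours; 0% = vehicle DMSO and 100% = killing by high DMSO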
[2] = HDN33 neuroblastoma growth inhibition, cell-based, chromothripsis tumors, cisplatin or BGB combos (AID 1671450); details: HDN33 neuroblastoma cells, stronger effect = higher value;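 further: cells exposed to compound for four days; 0% = vehicle DMSO and 100% = cell killing by high DMSO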
[3] = ICB984 medulloblastoma cell growth inhibition, synergistic combos for chromothripsis tumors, cisplatin or BGB combos (AID 1671451; call rule not given here;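 further: cells exposed for 96 hours before readout; 0% = vehicle DMSO and 100% = killing by high DMSO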); details: ICB984 medulloblastoma cells, drug combinations, stronger effect = higher value
[4] = LFS_MB_1R medulloblastoma cell growth inhibition, synergistic combos for chromothripsis tumors, cisplatin or BGB combos (AID 1671452); details: LFS_MB_1R medulloblastoma cells, stronger effect = higher value;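 further: cells exposed for 96 hours before readout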
[5] = HTB85 osteosarcoma cell growth inhibition, synergistic combos for chromothripsis tumors, BGB or cisplatin IC20 combos (AID 1671453); details: HTB85 osteosarcoma cells, drug combinations, stronger effect = higher value;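 further: cells exposed for 96 hours before readout; 0% = vehicle DMSO and 100% = high DMSO killing control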
[6] = CRL2098 osteosarcoma cell growth inhibition, synergistic combos for chromothripsis tumors, BGB or cisplatin IC20 combos (AID 1671454); details: CRL2098 osteosarcoma cells, drug combinations, stronger effect = higher value;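 further: cells exposed for 96 h before readout; 0% = vehicle DMSO and 100% = killing by high DMSO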
[7] = HD-MB03 medulloblastoma cell growth inhibition, synergistic combos for chromothripsis tumors, BGB or cisplatin IC20 combos (AID 1671455; in the data active means inhibition above about 83%;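 further: 0% = vehicle DMSO and 100% = high DMSO as cytotoxic control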); details: HD-MB03 medulloblastoma cells, stronger effect = higher value
[8] = UWB1.289 ovarian carcinoma cell growth inhibition, synergistic combos for chromothripsis tumors, BGB or cisplatin combos (AID 1671456); details: UWB1.289 ovarian carcinoma cells, stronger effect = higher value;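 further: cells exposed to compound for four days; 0% = vehicle DMSO and 100% = killing by high DMSO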
[9] = LFS_MB_2R medulloblastoma cell growth inhibition, synergistic combos for chromothripsis tumors, cisplatin combos (AID 1671457); details: LFS_MB_2R medulloblastoma cells, stronger effect = higher value;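 further: cells exposed to compound for four days before readout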
[10] = MDA-MB-436 breast carcinoma cell growth inhibition, synergistic combos for chromothripsis tumors, BGB or cisplatin combos (AID 1671458; call rule not given here;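 further: cells exposed for 96 hours; 0% = vehicle DMSO and 100% = killing by high DMSO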); details: MDA-MB-436 breast carcinoma growth inhibition, drug combinations, stronger effect = higher value
[11] = UWB1.289_BRCA1 ovarian cancer growth, cell-based, BGB or cisplatin combinations (AID 1671459); details: UWB1.289 BRCA1 ovarian carcinoma, drug combinations, stronger effect = higher value
[12] = human astrocyte viability loss, single and combined drugs, cytotoxicity control for chromothriptic childhood tumor combination screen, cell-based, BGB or cisplatin IC20 combos (AID 1671460); details: Human astrocytes, drug combinations, stronger effect = higher value;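 further: cells exposed to compounds for 96 hours before viability readout; 0% = vehicle and 100% = killing control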
[13] = growth inhibition of BT084 medulloblastoma cells, cell-based, ICGC_MB145, cisplatin and BGB IC40 combos (AID 1671461); details: drug combinations, stronger effect = higher value;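 further: cells exposed to drugs for 96 hours; 0% = vehicle DMSO and 100% = high DMSO full killing control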
[14] = growth inhibition of RCMB18 medulloblastoma cells, cell-based, cisplatin and BGB IC40 combos (AID 1671462); details: stronger effect = higher value;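 further: cells exposed to compound for four days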
[15] = growth inhibition of CRL1545 osteosarcoma cells, cell-based, cisplatin and BGB IC20 combos (AID 1671464); details: stronger effect = higher value;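 further: cells exposed to compound for 96 hours before readout; 0% = vehicle DMSO and 100% = high DMSO killing control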
[16] = at 0.5 µM, stronger effect = higher value
[17] = measured here: combination with BGB IC20, at 0.005 µM
[18] = measured here: combination with BGB IC40, at 0.005 µM
[19] = measured here: combination with BGB IC40, at 0.05 µM
[20] = measured here: combination with cisplatin, at 0.5 µM, stronger effect = higher value
[21] = measured here: combination with cisplatin, at 5 µM, stronger effect = higher value
[22] = measured here: with BGB IC20 combination, at 0.5 µM
[23] = measured here: with cisplatin IC20 combination, at 0.5 µM
[24] = measured here: 5 uM single agent, at 5 µM
[25] = measured here: combination with cisplatin, at 0.5 µM
[26] = measured here: combination with cisplatin, at 5 µM
[27] = measured here: with BGB IC20, at 0.5 µM
[28] = measured here: with BGB IC20, at 5 µM
[29] = measured here: with cisplatin IC20, at 0.5 µM
[30] = measured here: with cisplatin IC20, at 5 µM
[31] = measured here: combination with BGB at IC20, at 0.5 µM
[32] = measured here: combination with cisplatin at IC20, at 0.5 µM
[33] = measured here: combo with BGB at IC20, at 0.5 µM
[34] = measured here: combo with cisplatin at IC20, at 0.5 µM
[35] = measured here: inhibition with BGB combination, at 0.05 µM
[36] = measured here: inhibition with cisplatin combination, at 0.05 µM
[37] = measured here: BGB combination, at 0.5 µM
[38] = measured here: BGB combination, at 5 µM
[39] = measured here: cisplatin combination, at 0.5 µM
[40] = measured here: cisplatin combination, at 5 µM
[41] = BGB combination, concentration series, at 5 µM
[42] = cisplatin combination, concentration series, at 5 µM
[43] = measured here: combo with BGB IC20, at 0.5 µM
[44] = measured here: combo with cisplatin IC20, at 0.5 µM
[45] = cisplatin combination, at 0.5 µM
[46] = measured here: BGB IC40 combination 0.05 uM, at 0.05 µM
[47] = measured here: BGB IC40 combination, at 0.05 µM

## Nc1nc(F)nc2c1ncn2C1OC(CO)C(O)C1O (stereo unspecified)
[1]; [16]
  inhibition: -23.4% (inactive) and 5.5% (inactive)
[1]; [17]
  inhibition: -13.1% and 10.2%
[1]; [18]
  inhibition: -4.16% and 17.3%
[1]; [19]
  inhibition: -14.8% and 4.66%
[1]; [20]
  inhibition: -27.4% and 14.8%
[1]; [21]
  inhibition: 85.8% and 94.5%
[2]; BGB combo, at 5 µM
  inhibition: 27.6% and 14.7%
[2]; at 0.5 µM
  inhibition: -7.43% (inactive) and -36.4% (inactive)
[2]; cisplatin combo, at 5 µM
  inhibition: 20.8% and 7.89%
[2]; [22]
  inhibition: 3.36% and -26.3%
[2]; [23]
  inhibition: -16.4% and -54.5%
[2]; single agent, at 5 µM
  inhibition: 45.6% and 12.3%
[3]; BGB IC20 combo, at 0.005 µM
  inhibition: 20.7% and -6.33%
[3]; BGB IC40 combo, at 0.005 µM
  inhibition: -14.7% and -39.6%
[3]; BGB IC40 combo, at 0.05 µM
  inhibition: 0.533% and 4.89%
[3]; at 0.5 µM
  inhibition: -14.3% (inactive) and -20.5% (inactive)
[3]; cisplatin combo, at 0.05 µM
  inhibition: -3.04% and 2.23%
[3]; cisplatin combo, at 0.5 µM
  inhibition: -8.41% and -26.1%
[3]; cisplatin combo, at 5 µM
  inhibition: -23% and -33%
[3]; [24]
  inhibition: -7.66% and -8.57%
[4]; at 0.5 µM
  inhibition: -2.13% (inactive) and -19.9% (inactive)
[4]; [19]
  inhibition: 3.73% and -32%
[4]; [25]
  inhibition: 9.09% and -1.53%
[4]; [26]
  inhibition: 76.5% and 57.3%
[5]; at 0.5 µM
  inhibition: 3.43% (inactive) and -25.3% (inactive)
[5]; [27]
  inhibition: -0.749% and -38.9%
[5]; [28]
  inhibition: 44.9% and 11%
[5]; [29]
  inhibition: 2.7% and -32%
[5]; [30]
  inhibition: 37% and 41.2%
[5]; single agent, at 5 µM
  inhibition: 58.5% and 39.5%
[6]; at 0.5 µM
  inhibition: 94% (active) and 94.9% (active)
[6]; [31]
  inhibition: 94.8% and 95%
[6]; [32]
  inhibition: 91.9% and 95.1%
[7]; at 0.5 µM
  inhibition: 5.8% (inactive) and 2.84% (inactive)
[7]; [33]
  inhibition: 3.8% and -3.69%
[7]; [34]
  inhibition: 2.93% and 14.9%
[8]; at 0.5 µM
  inhibition: 2.58% (inactive) and -11.8% (inactive)
[8]; [35]
  inhibition: -5.13% and -19.7%
[8]; [36]
  inhibition: -18.9% and -14.7%
[9]; at 0.5 µM
  inhibition: 12% (inactive) and -3.14% (inactive)
[9]; [25]
  inhibition: 3.75% and 4.65%
[9]; [26]
  inhibition: 69.4% and 48.7%
[10]; at 0.5 µM
  inhibition: 2.72% (inactive) and -8.67% (inactive)
[10]; [37]
  inhibition: 0.63% and 6.32%
[10]; [38]
  inhibition: 12.4%
[10]; [39]
  inhibition: -0.776% and -26.9%
[10]; [40]
  inhibition: 1.99% and 20.7%
[11]; [41]
  inhibition: 34% and 13%
[11]; at 0.5 µM
  inhibition: 3.6% (inactive) and -10.5% (inactive)
[11]; [42]
  inhibition: 32.8% and 23%
[12]; at 0.5 µM
  inhibition: 13.7% (inactive) and -16.7% (inactive)
[12]; [43]
  inhibition: 0.417% and -14%
[12]; [44]
  inhibition: 20% and -36.2%
[13]; at 0.5 µM
  inhibition: -17.4% (inactive) and 8.96% (inactive)
[13]; [45]
  inhibition: -38.6% and 6.07%
[13]; cisplatin combination, at 5 µM
  inhibition: 36.8% and 59.3%
[13]; [46]
  inhibition: -18.2% and 2.24%
[13]; single agent, at 5 µM
  inhibition: -9.05% and -4.51%
[14]; at 0.5 µM
  inhibition: 0.9% (inactive) and -15.3% (inactive)
[14]; cisplatin combo, at 5 µM
  inhibition: 44.7% and 68%
[14]; [47]
  inhibition: 1.47% and -4.03%
[14]; [25]
  inhibition: 30.2% and -17.9%
[14]; single agent, at 5 µM
  inhibition: 8.81% and -20.7%
[15]; at 0.5 µM
  inhibition: 8.8% (inactive) and -39.7% (inactive)
[15]; [22]
  inhibition: 5.25% and -35.7%
[15]; [23]
  inhibition: 9.12% and -44.9%
[15]; single agent, at 0.05 µM
  inhibition: -7.3% and -43.1%
[15]; single agent, at 5 µM
  inhibition: 24% and -66.2%

## CC[C@H](C)[C@@H]([C@@H](CC(=O)N1CCC[C@H]1[C@H](OC)[C@@H](C)C(=O)N[C@@H](Cc1ccccc1)C(=O)O)OC)N(C)C(=O)[C@@H](NC(=O)[C@@H](NC)C(C)C)C(C)C (H-[NMeV]V[Dil][Dolaproine]F-OH)
[1]; [16]
  inhibition: -34.4% (inactive)
[1]; [17]
  inhibition: -15%
[1]; [18]
  inhibition: -52.5%
[1]; [19]
  inhibition: -31.6%
[1]; [20]
  inhibition: -31.7%
[1]; [21]
  inhibition: 13.5%
[2]; BGB combo, at 5 µM
  inhibition: 68.3%
[2]; at 0.5 µM
  inhibition: 71.4% (inactive)
[2]; cisplatin combo, at 5 µM
  inhibition: 69.6%
[2]; [22]
  inhibition: 62.6%
[2]; [23]
  inhibition: 60.4%
[2]; single agent, at 5 µM
  inhibition: 96.5%
[3]; BGB IC20 combo, at 0.005 µM
  inhibition: -18.1%
[3]; BGB IC40 combo, at 0.005 µM
  inhibition: -4.8%
[3]; BGB IC40 combo, at 0.05 µM
  inhibition: 21.2%
[3]; at 0.5 µM
  inhibition: -6.87% (inactive)
[3]; cisplatin combo, at 0.05 µM
  inhibition: 17.4%
[3]; cisplatin combo, at 0.5 µM
  inhibition: -3.43%
[3]; cisplatin combo, at 5 µM
  inhibition: -11.7%
[3]; [24]
  inhibition: -7.94%
[4]; at 0.5 µM
  inhibition: -16.4% (inactive)
[4]; [19]
  inhibition: -34.7%
[4]; [25]
  inhibition: -7.82%
[4]; [26]
  inhibition: 15.8%
[5]; at 0.5 µM
  inhibition: 55.8% (inactive)
[5]; [27]
  inhibition: 69.6%
[5]; [28]
  inhibition: 59.7%
[5]; [29]
  inhibition: 20.4%
[5]; [30]
  inhibition: 67.1%
[5]; single agent, at 5 µM
  inhibition: 86.4%
[6]; at 0.5 µM
  inhibition: 35% (inactive)
[6]; [31]
  inhibition: 36.6%
[6]; [32]
  inhibition: 9.03%
[7]; at 0.5 µM
  inhibition: 43.8% (inactive)
[7]; [33]
  inhibition: 44.1%
[7]; [34]
  inhibition: 39.9%
[8]; at 0.5 µM
  inhibition: 20.2% (inactive)
[8]; [35]
  inhibition: -13%
[8]; [36]
  inhibition: -3.2%
[9]; at 0.5 µM
  inhibition: -9.71% (inactive)
[9]; [25]
  inhibition: -31.2%
[9]; [26]
  inhibition: -10.7%
[10]; at 0.5 µM
  inhibition: 50.1% (inactive)
[10]; [37]
  inhibition: 39.8%
[10]; [38]
  inhibition: 58%
[10]; [39]
  inhibition: 45.4%
[10]; [40]
  inhibition: 73.6%
[11]; [41]
  inhibition: 49.3%
[11]; at 0.5 µM
  inhibition: 26.4% (inactive)
[11]; [42]
  inhibition: 53.2%
[12]; at 0.5 µM
  inhibition: 31.9% (inactive)
[12]; [43]
  inhibition: 39.5%
[12]; [44]
  inhibition: 19.9%
[13]; at 0.5 µM
  inhibition: 7.92% (inactive)
[13]; [45]
  inhibition: -4.86%
[13]; cisplatin combination, at 5 µM
  inhibition: -10.9%
[13]; [46]
  inhibition: -19.9%
[13]; single agent, at 5 µM
  inhibition: 67.2%
[14]; at 0.5 µM
  inhibition: -11.8% (inactive)
[14]; cisplatin combo, at 5 µM
  inhibition: 17%
[14]; [47]
  inhibition: -3.82%
[14]; [25]
  inhibition: -17.8%
[14]; single agent, at 5 µM
  inhibition: 17.3%
[15]; at 0.5 µM
  inhibition: 42.9% (inactive)
[15]; [22]
  inhibition: 47.9%
[15]; [23]
  inhibition: 39.4%
[15]; single agent, at 0.05 µM
  inhibition: -9.33%
[15]; single agent, at 5 µM
  inhibition: 84.4%
